Results filed as inconclusive are left out. Activity calls are given as the source filed them. The calls were made as follows, unless noted: active = hit-call score of the fitted dose curve at least 0.9, where 1 is the maximum; inconclusive = response in the unintended direction; inactive = score below 0.9.

The text below walks through data of PubChem BioAssay (EPA / NIEHS).

A short description of assay [1]: IUF_NPC4_neurite_length_120hr: Leibniz Research Institute for Environmental Medicine (IUF) 120-hour Neuronal Morphology Assay for Neurite Length (NPC4) (AID 2284302; active = hit-call score of the fitted dose curve at least 0.9, where 1 is the maximum; inactive = score below 0.9). The method, boiled down:
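Neurite length, the mean in um across TUBB3-stained neurons, is derived by skeletonization of high-content images after 120 h differentiation. Compound exposure, 7 concentrations plus solvent control, ran from plating of hNPC spheres on poly-D-lysine/laminin, with medium half-replaced on day 3.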

Assay [2] in a line: IUF_NPC4_neurite_area_120hr: Leibniz Research Institute for Environmental Medicine (IUF) 120-hour Neuronal Morphology Assay for Neurite Area (NPC4) (AID 2284305). The method, boiled down: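 Neurite area (pixels, nuclei excluded) of TUBB3-positive neurons from hNPC spheres differentiating 5 days under continuous exposure at 37 C, 5% CO2. High-content imaging; loss of signal versus DMSO control across 7 concentrations.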

Assay [3] in a line: IUF_NPC2-5_cytotoxicity_72hr: Cytotoxicity Assessment at 72 hours in the Leibniz Research Institute for Environmental Medicine (IUF) Neural Progenitor Cell Migration and Differentiation Assay for Cytotoxicity (NPC2-5) (AID 2284306).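 Also: LDH release into supernatant measured by resorufin fluorescence marking membrane damage.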 The method, boiled down:
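Membrane-integrity cytotoxicity at 72 h, read as LDH-driven resorufin fluorescence in supernatant. hNPC spheres from fetal cortex differentiate on coated plates in N2 medium, 37C, 5% CO2; seven serial compound concentrations plus solvent control (DMSO ≤0.1%).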

A short description of assay [4]: IUF_NPC2-5_cytotoxicity_120hr: Cytotoxicity Assessment at 120 hours in the Leibniz Research Institute for Environmental Medicine (IUF) Neural Progenitor Cell Migration and Differentiation Assay (NPC2-5) (AID 2284307). The method, boiled down:
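Sphere plating starts differentiation and exposure together at day 0. Compound solution is half-replaced on day 3. At 120 h, medium supernatant is taken for an LDH membrane-integrity read based on resazurin reduction to resorufin fluorescence.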

Assay [5] can be described thus: IUF_NPC2-5_cell_number_120hr: Cell Number Assessment at 120 hours in the Leibniz Research Institute for Environmental Medicine (IUF) Neural Progenitor Cell Migration and Differentiation Assay (NPC2-5) (AID 2284308; active = hit-call score of the fitted dose curve at least 0.9, where 1 is the maximum; inactive = score below 0.9;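 also: count of Hoechst-stained nuclei in migration zone around plated human neural progenitor spheres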). The method, boiled down:
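hNPC spheres, one per well, PDL/laminin, N2 medium, 37C, 5% CO2. Dosing day 0 → half-medium change with fresh compound day 3 → fix 120 h. Readout: Hoechst+ nuclei count, migration area; 7 concentrations plus solvent control.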

The nature of assay [6]: IUF_NPC2-5_viability_120hr: Viability Assessment at 120 hours in the Leibniz Research Institute for Environmental Medicine (IUF) Neural Progenitor Cell Migration and Differentiation Assay (NPC2-5) (AID 2284312; active = hit-call score of the fitted dose curve at least 0.9, where 1 is the maximum; inactive = score below 0.9). A digest of the protocol: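 Alamar blue resorufin fluorescence read after 5 days of differentiation, with compound present from day 0 and replenished at day 3. Primary hNPC spheres on laminin-coated plates, 37C; seven concentrations plus solvent control, fitted against DMSO.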

The nature of assay [7]: CCTE_Mundy_HCI_iCellGluta_NOG_NeuriteLength: CCTE's Neurite Outgrowth Assay in iCellGluta cells for Neurite Length, Mundy Lab (AID 2284318). A digest of the protocol:
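Automated high-content imaging of betaIII-tubulin (Alexa Fluor-488) and Hoechst-stained cells gave neurite length, normalized to the DMSO baseline.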

Assay [8] is described as follows: IUF_NPC1_cytotoxicity_72hr: Cytotoxicity Assessment at 72 hours in the Leibniz Research Institute for Environmental Medicine (IUF) Neural Progenitor Cell Proliferation Assay (NPC1) (AID 2284332).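 Also: rising LDH signal means more cytotoxicity.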 The method, boiled down: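 Cytotoxicity by LDH membrane-integrity assay on medium supernatants, fluorescence via resazurin reduction, after 3-day single exposure of primary hNPC spheres at 37C, pH 7.2-7.6 with growth factors. Fitted upward against baseline.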

Assay [9] is described as follows: CCTE_Mundy_HCI_iCellGluta_NOG_NeuronCount: CCTE's Neurite Outgrowth Assay in iCellGluta cells for Neuron Count, Mundy Lab (AID 2284340).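 Also: cells fixed about 48 h after compound addition.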 The method, boiled down:
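Neuron count read by automated high-content imaging of Hoechst 33342 and betaIII-tubulin/Alexa Fluor-488 labelling in human iPSC glutamatergic neurons. Activity fitted relative to DMSO.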

A short description of assay [10]: CCTE_Mundy_HCI_iCellGluta_NOG_NeuriteCount: CCTE's Neurite Outgrowth Assay in iCellGluta cells for Neurite Count, Mundy Lab (AID 2284342).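 Also: chemical exposure about 48 hours starting 2 hours after plating.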
The nature of assay [11]: TAMU_PeakParms_SingleDonor1434_Asystole: Texas A&M University (TAMU) 1.5-hr Human Induced Pluripotent Stem Cell (iPSC)-derived Cardiomyocytes Calcium (Ca+2) Flux Assay for Cardiotoxicity: Asystole (quiescence of beating) (AID 2284328). The method, boiled down:
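Average Ca2+-flux peak frequency (beats/s) was recorded in single-donor iPSC-derived cardiomyocytes after 90 min exposure (0.2–100 uM final, 0.5% DMSO). Asystole POD set as EC95 against DMSO, no preprocessing.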

The subject of assay [12] is IYD (gene 389434). Description: CCTE_GLTED_hIYD: CCTE's human Iodotyrosine Deiodinase (xIYD) Inhibition Assay, Great Lakes Toxicology and Ecology Division (GLTED) Lab (AID 2284317).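 Also: cell-free human IYD enzyme made in baculovirus insect cells; iodide freed from monoiodotyrosine measured by cerium arsenite color change at 420 nm.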 A digest of the protocol: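 In the IYD assay, iodide released from MIT by insect-cell-expressed human enzyme was quantified after 3 h via Sandell-Kolthoff rate at 420 nm, with plate-wise normalization to MNT and solvent controls.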

Assay [13] is described as follows: VALA_TUBHUV_Antagonist_CellCount: Viability Assessment in the VALA Sciences human Umbilical Vein Endothelial Tubule Formation (TUBHUV) Antagonism Assay (AID 2284310). A digest of the protocol: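 Read-out is imaged cell count after nuclear and CD31 staining, fitted against 0.1% DMSO vehicle. Compounds were added for 3 days, in 10 ng/ml VEGF assay medium, to HUVEC–HDF co-cultures pre-grown 3 days.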

Assay [14] is described as follows: VALA_MIGHUV2_WoundArea: VALA Sciences human Umbilical Vein Endothelial Cell Migration (MIGHUV) Assay, Area of Scratch Wound after Recovery (AID 2284316). A digest of the protocol:
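Wound-area endpoint read by fluorescence imaging of Hoechst-stained nuclei after a 24 h recovery period following scratch of HUVEC monolayers (9000 cells/well). Chemicals dosed within 30 min post-scratch, triplicate 6-point series, 0.1% DMSO vehicle; Cytochalasin D positive control.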

Assay [15] is described as follows: VALA_MIGHUV1_ScratchOnly_CellCount: Viability Assessment in the VALA Sciences human Umbilical Vein Endothelial Cell Migration (MIGHUV) Assay, Scratch Wound Inhibited Recovery (AID 2284327). The method, boiled down:
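Hoechst-stained nuclei in the scratch wound were counted by high-content imaging after a 24 h recovery period. Scratched HUVEC monolayers received 6-point concentration series, triplicate, in 0.1% DMSO, fit against DMSO.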

The nature of assay [16]: VALA_MIGHUV1_ScratchOnly_WoundArea: VALA Sciences human Umbilical Vein Endothelial Cell Migration (MIGHUV) Assay, Area of Scratch Wound Inhibited Recovery (AID 2284336). The method, boiled down: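 Wound area remaining after 24 h recovery imaged by Hoechst nuclear fluorescence in scratched HUVEC cultures, chemicals added within 30 min of scratching across a 6-point series. Gain of signal fitted against 0.1% DMSO; cytochalasin D positive control.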

The nature of assay [17]: VALA_TUBIPS_Agonist_CellCount: Viability Assessment in the VALA Sciences human iPS-derived Endothelial Tubule Formation (TUBIPS) Agonism Assay (AID 2284338).

As to `N#CN=C1SCCN1Cc1ccc(Cl)nc1`, the result in [1], in [2], in [3], in assay [4], in assay [5] and in assay [6] was inactive. For the same compound, the outcome in assay [7], in assay [8], in assay [9] and in assay [10] was inactive.

What is called AC50 is the concentration giving half of the maximal activity seen. Take `CNC(=O)Oc1cccc2ccccc12`: the AC50 in assay [1] and in assay [2] was 10 µM (active) in each case. Also, the call in assay [3], in [4], in [5], in [6], in assay [7] and in assay [11] was inactive. Also, the call in [8], in assay [9] and in [10] was inactive.

Consider `C=C(C)CN(CC)c1c([N+](=O)[O-])cc(C(F)(F)F)cc1[N+](=O)[O-]`, for which the result in assay [1], in assay [2], in assay [4], in [5], in assay [6] and in assay [8] was inactive. Besides, the concentration at half-maximal activity (AC50) in [7] is 22.1 µM (active); in [9] it was 31.1 µM (active); in [10] it was 26.5 µM (active).

Regarding `OC(c1ccc(Cl)cc1)(c1ccc(Cl)cc1)C(Cl)(Cl)Cl`, the AC50 in assay [12] was 100 µM (active).

`COCc1cnc(C2=NC(C)(C(C)C)C(=O)N2)c(C(=O)O)c1` (stereo unspecified): the result in assay [13], in [14], in assay [15], in assay [16] and in assay [17] was inactive.

As to `CCSC(=O)N1CCCCCC1`, in assay [1], the concentration at half-maximal activity (AC50) is 0.143 µM (active). The compound was called inactive in [3], in assay [4], in [5], in [6], in assay [7] and in assay [8]. Further, the outcome in assay [9] and in assay [10] was inactive.

On to `COC(=O)N(C(=O)N1CO[C@@]2(C(=O)OC)Cc3cc(Cl)ccc3C2=N1)c1ccc(OC(F)(F)F)cc1`, for which the compound was classed as inactive in assay [1], in [3], in [4], in assay [5], in assay [6] and in assay [7]. In addition, the call in assay [8], in assay [9] and in [10] was inactive.

For the compound `CCCCC(C#N)(Cn1cncn1)c1ccc(Cl)cc1` (stereo unspecified), the outcome in assay [11] was inactive.

With `CO/N=C(/C1=NOCCO1)c1ccccc1Oc1ncnc(Oc2ccccc2Cl)c1F`, the call in assay [1], in assay [2], in assay [3], in assay [4], in assay [5] and in assay [6] was inactive. Further, the results for the half-maximal activity concentration (AC50) in [7], in assay [9] and in assay [10] were 9.92 µM (active), 39.4 µM (active) and 24.4 µM (active), respectively.

On to `CCNC(=O)NC(=O)C(C#N)=NOC`, for which the result in [1], in assay [2], in assay [3], in assay [4], in [5] and in [6] was inactive. The compound was classed as inactive in assay [7], in assay [8], in assay [9] and in [10].

As to `CS(=O)(=O)c1cc(C(F)(F)F)ccc1C(=O)c1cnoc1C1CC1`, the outcome in [1], in [2], in assay [3], in [4], in assay [5] and in [6] was inactive. The compound was called inactive in assay [7], in assay [8], in assay [9] and in assay [10].

Consider `CS(=O)(=O)c1ccc(C(=O)C2C(=O)CCCC2=O)c([N+](=O)[O-])c1`, for which, in [1], the concentration at half-maximal activity (AC50) was 0.203 µM (active). Also, the call in assay [3], in [4], in assay [5], in assay [6], in assay [7] and in assay [10] was inactive.
